Data reported in PubChem BioAssay (NCI).
Compounds without any hit were thinned out: in the full panel of roughly 83,000, 20% have a hit.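 Cell lines were cultured in 96-well plates, exposed to a single compound concentration, and assessed for percent growth 48 hours later.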 A number with no mark means an inactive call. The source made the active and inactive calls. The calls were made as follows: active = growth percent below 10; inactive = the rest.

Assays:
Assay in all cases: NCI-60 one-dose screen, 48 h (100 = growth as untreated, 0 = no growth, -100 = all killed)
Settings in all cases: 10 µM unless noted
HCT-15 colon = tested on: HCT-15 colon
HT29 colon = tested on: HT29 colon
SNB-75 CNS = tested on: SNB-75 CNS
SNB-19 CNS = tested on: SNB-19 CNS
U251 CNS = tested on: U251 CNS
PC-3 prostate = tested on: PC-3 prostate
SK-MEL-5 melanoma = tested on: SK-MEL-5 melanoma
UACC-62 melanoma = tested on: UACC-62 melanoma
LOX IMVI melanoma = tested on: LOX IMVI melanoma
SK-MEL-28 melanoma = tested on: SK-MEL-28 melanoma

| SMILES | growth (HCT-15 colon) | growth (HT29 colon) | growth (SNB-75 CNS) | growth (SNB-19 CNS) | growth (U251 CNS) | growth (PC-3 prostate) | growth (SK-MEL-5 melanoma) | growth (UACC-62 melanoma) | growth (LOX IMVI melanoma) | growth (SK-MEL-28 melanoma) |
| --- | --- | --- | --- | --- | --- | --- | --- | --- | --- | --- |
| CCN(C(=O)Nc1cccc2ccccc12)c1ccccc1 | 90.8% | 103% | 92.4% | 102% | 97.7% | 85.9% | 95.5% | 80.5% | 102% | 112% |
| CN1CCN(Cc2ccc(NC(=O)c3cncc(C#Cc4ncc5ccccn45)c3)cc2C(F)(F)F)CC1 | 19.2% | 5.13% (active) | 34.3% | 39% | -27.7% (active) | 21.9% | 52.3% | 51.7% | 25.7% | 8.57% (active) |
| NC(N)=N/N=C/c1ccccc1 | 93.1% | 99.8% | 88.6% | 92.5% | 97.5% | 94.1% | 102% | 101% | 100% | 100% |
| COc1ccc(/C=c2\c(=O)n(-c3ccccc3)c3nn4c(=O)c(=O)[nH]nc4n23)cc1 | 106% | 110% | 109% | 111% | 112% | 102% | 101% | 101% | 96.3% | 131% |
| O=C(/C=C/c1ccccc1)C(Br)C(Br)c1ccccc1 (stereo not given) | -32.7% (active) | -53.5% (active) | 80.1% | 73.5% | 42.9% | 4.21% (active) | 38.9% | 5.9% (active) | -68.6% (active) | 11.1% |
| COc1cc(C2=NOC(c3cc(OC)c(OC)c(OC)c3)C2)ccc1OCCCCOc1cc2c(cc1OC)C(=O)N1CCC[C@H]1C=N2 (stereo not given in full) | 4.27% (active) | -12.3% (active) | -87.7% (active) | -9.51% (active) | -9.51% (active) | -2.09% (active) | -85.3% (active) | -76.6% (active) | -68.6% (active) | -66.1% (active) |
| CNC(=O)c1cc(Oc2ccc(NC(=O)c3nc(S(C)(=O)=O)n(C)c3-c3ccc(F)cc3)cc2)ccn1 | 57.8% | 71.9% | 43% | 85% | 76.1% | 64.1% | 73.8% | 62% | 62.4% | 95.7% |
| O=C(O)/C=C(\c1nc2ccc([N+](=O)[O-])cc2[nH]1)c1cc(Cl)ccc1O | 21.1% | 36.2% | 50.4% | 18.5% | 16.9% | 14.1% | -28% (active) | -3.61% (active) | 21% | 20.8% |
| O=[N+]([O-])c1cc(F)c2cccnc2c1O | 92.1% | 111% | 86% | 93% | 91.9% | 96.6% | 90.2% | 92.9% | 84.7% | 135% |
| Clc1ccc2c(c1)-c1ccccc1C1=NCCN12 | 20% | 4.08% (active) | 49.5% | 41.6% | 25% | 28.5% | 19.9% | 30.3% | 11.7% | 43.2% |
| COCCCNCC(=O)Nc1c(C)cccc1C | 108% | 112% | 115% | 110% | 104% | 102% | 106% | 110% | 101% | 122% |
| O=C(NCC(c1ccsc1)N1CCCCCC1)c1ccc(C(F)(F)F)cc1 (stereo not given) | 100% | 82% | 87.6% | 87.9% | 90.7% | 88.5% | 94.9% | 99.1% | 78.9% | 110% |
| C=CCn1c(C)nc2cc(Nc3nc(N4CCCC4)nc4nc[nH]c34)ccc21 | 94.4% | 12.4% | -64.9% (active) | 44.9% | 21.2% | 42.6% | 49.5% | 31.7% | 37.8% | 30.3% |
| COc1ccc(/C(=C\c2ccc3c(c2)OCO3)C(=O)Nc2nc3ccc(F)cc3s2)cc1OC | 108% | 95.3% | 90.9% | 109% | 96.2% | 88.2% | 104% | 108% | 101% | 102% |
